We go through 16 compounds from PubChem BioAssay (NCATS).

SMILES strings stand for the structures. Results filed as inconclusive are left out. Values without a mark were called inactive. Activity calls are given as the source filed them. Calls come from the whole dose curve; as a rule, active = well fitted curve in the direction sought with a large enough effect; inconclusive = small, poorly fitted or top-dose-only effect, or another doubt; inactive = no such curve, though single readings can be large; an effect the other way counts as inactive or inconclusive.

For one assay, the system named is Hek293T. Description: Primary qHTS to identify gynecologic anti-cancer compounds using libraries of approved drugs and bioactive compounds (AID 1345084). Note: nearly all actives have a fitted effect of over 55% in size. To be noted: Gynecologic cancer cell panel viability, ATPlite luminescence, 48 h, control line for the selectivity index; series mostly up to 57.5 µM. In outline:
(§1)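 Cell viability after 48 h drug treatment, ATPlite luminescence readout; five doses.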

For the next assay, the system named is JEG-3. The description is as above. To be noted: Gynecologic cancer cell panel viability, ATPlite luminescence, 48 h; series mostly up to 57.5 µM. A digest of the protocol: as §1
The test system of the next assay is OV90. The description is as above. To be noted: Gynecologic cancer cell panel viability, ATPlite luminescence, 48 h; series mostly up to 57.5 µM. A digest of the protocol: as §1
The subject of a further assay is PA-1. The assay is described as above. To be noted: Gynecologic cancer cell panel viability, ATPlite luminescence, 48 h; series mostly up to 57.5 µM. A digest of the protocol:
as §1

For a further assay, the system named is SKOV3. The assay is described as above. The conditions noted are these: Gynecologic cancer cell panel viability, ATPlite luminescence, 48 h; series mostly up to 57.5 µM. A digest of the protocol:
as §1

The test system of the next assay is Tov-21-G. The description is as above. To be noted: Gynecologic cancer cell panel viability, ATPlite luminescence, 48 h; series mostly up to 57.5 µM. A digest of the protocol: as §1
Another assay relates to Tov112D. The assay is described as above. The conditions noted are these: Gynecologic cancer cell panel viability, ATPlite luminescence, 48 h; series mostly up to 57.5 µM. In outline:
as §1

Assay [1] can be described thus: Drug repurposing screens with cells derived from glioblastoma tumor samples (AID 1345199). Note: nearly all actives have a fitted effect of over 40% in size. Note: potency is the fitted concentration of half-maximal effect. To be noted: GBM patient neurospheres viability, ATP luminescence, 48 h. In outline: (§2)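 Four patient lines of CD133+ GBM neurospheres were screened at several concentrations; hits were retested in those lines plus three slower-growing GBM lines, using 48-hour treatment and ATP-based viability.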

The subject of a further assay is astro. Described as above. To be noted: viability, ATP luminescence, 48 h; series mostly up to 45.9 µM. A digest of the protocol: as §2
Assay [2] in a line: qHTS assay to identify inhibitors of the type 1 interferon - major histocompatibility complex class I in skeletal muscle: Counter screen cell viability and HiBit confirmation (AID 1347412). Note: nearly all actives have a fitted effect of over 60% in size. The conditions noted are these: iHSKM muscle cells + IFN-b, HiBiT or CellTiter-Glo, 24 h; Potency: HiBiT; Viability, at 45.9 µM (top of the series). A digest of the protocol:
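HLA-B*08:01–HiBiT knock-in immortalized human myoblasts (C25cl48) stimulated with 4.0 ng/ml human IFN-beta and dosed with compound in a 12-point 1:3 titration (top final 46 uM). After 24 hrs at 37 C, HiBiT lytic luminescence or CellTiter Glo ATP read out.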

[3] abbreviates: at 45.9 µM (top of the series), tumour line B.
Setting [4] is: at 45.9 µM (top of the series), tumour line D.
Setting [5] is: at 46 µM (top of the series), tumour line A.
The mark [6] stands for this setting: at 46.1 µM (top of the series), tumour line C.
% is set by controls: 0 for no effect and ±100 for the full control effect.

Regarding `CC1=C(C(=O)O)N2C(=O)[C@@H](NC(=O)[C@H](N)c3ccccc3)[C@H]2SC1`, the Potency entry with Hek293T, with JEG-3, in the assay on OV90, in the assay on PA-1, with SKOV3 and in the assay on Tov-21-G was “inactive” throughout. In addition, the Potency entry (with Tov112D; in the assay on astro; in [2]) was “inactive” throughout. In addition, the activity, negative = cell killing in assay [1] (setting [3]) is -0.246%; in assay [1] (setting [4]), -6.88%; in [1] (setting [5]), -19.6%; in [1] (setting [6]), -1.45%.
Consider `COc1cc(C(=S)N2CCOCC2)ccc1O`, for which the Potency entry in the assay on Hek293T, in the assay with JEG-3, in the assay with OV90, in the assay on PA-1, in the assay on SKOV3 and in the assay on Tov-21-G was “inactive” throughout. Moreover, the Potency result in the assay with Tov112D and in the assay on astro was “inactive” each time. In addition, the activity, negative = cell killing is -7.92% in assay [1] (setting [3]), 6.32% in assay [1] (setting [4]), -27.5% in assay [1] (setting [5]) and -22.1% in assay [1] (setting [6]).
Take `OCc1ccccn1`: the Potency entry with Hek293T, with JEG-3, in the assay with OV90, with PA-1, in the assay with SKOV3 and in the assay on Tov-21-G was “inactive” throughout. Also, the Potency entry in the assay with Tov112D and with astro was “inactive” each time. In addition, the activity, negative = cell killing was -0.907% in [1] (setting [3]), 14.9% in [1] (setting [4]), -24% in assay [1] (setting [5]) and -5.53% in assay [1] (setting [6]).
In the case of `CC(=O)Oc1ccc(C)cc1`, the Potency result with Hek293T, in the assay on JEG-3, in the assay on OV90, in the assay on PA-1, with SKOV3 and in the assay on Tov-21-G was “inactive” in each case. The Potency result in the assay with Tov112D and in the assay with astro was “inactive” in each case. Moreover, the activity, negative = cell killing in [1] (setting [3]) was -11.7%; in assay [1] (setting [4]), -7.35%; in assay [1] (setting [5]) it was -28.8%; in assay [1] (setting [6]), -10.6%.
On to `NCCNC(=O)c1ccc(Cl)cn1`, for which the Potency result in the assay on Hek293T, in the assay with JEG-3, in the assay on OV90, in the assay on PA-1, with SKOV3 and in the assay with Tov-21-G was “inactive” throughout. The Potency entry with Tov112D and with astro was “inactive” in each case. The activity, negative = cell killing was -0.687% in assay [1] (setting [3]), -7.85% in [1] (setting [4]), -29.4% in assay [1] (setting [5]) and -12.2% in assay [1] (setting [6]).
Regarding `C=C[C@H]1CN2CC[C@H]1C[C@@H]2[C@@H](O)c1ccnc2ccc(OC)cc12`, the Potency entry in the assay with Hek293T, in the assay with JEG-3, in the assay on OV90, in the assay on PA-1, in the assay on SKOV3 and in the assay on Tov-21-G was “inactive” each time. For the same compound, the Potency entry in the assay on Tov112D and in the assay on astro was “inactive” in each case. For the same compound, the figures for the activity, negative = cell killing in [1] (setting [3]), in [1] (setting [4]) and in assay [1] (setting [6]) were -7.35%, -6.69% and 11.9%, respectively. In addition, the Potency in [1] (tumour line A) was 12.6 µM (active).
In the case of `CCCCCCCCCCCCSCCOCCO`, the Potency result in the assay with Hek293T, in the assay on JEG-3, in the assay on OV90, with PA-1, in the assay on SKOV3 and in the assay with Tov-21-G was “inactive” throughout. Also, the Potency result with Tov112D and with astro was “inactive” each time. Besides, the activity, negative = cell killing in [1] (setting [3]) is -1.92%; in assay [1] (setting [4]), -19.1%; in assay [1] (setting [6]), 9.86%. Besides, the Potency in [1] (tumour line A) was 35.5 µM (active).
As to `CC1CCc2c(N3CCC(O)CC3)c(F)cc3c(=O)c(C(=O)O)cn1c23` (stereo unspecified), the Potency entry with Hek293T, in the assay with JEG-3, in the assay with OV90, with PA-1, in the assay with SKOV3 and in the assay with Tov-21-G was “inactive” each time. Moreover, the Potency entry in the assay on Tov112D and with astro was “inactive” throughout. The activity, negative = cell killing in [1] (setting [3]) is 9.87%; in assay [1] (setting [4]), -25.4%; in [1] (setting [5]), -14.1%; in assay [1] (setting [6]), -16%.
With `Cc1c(-c2ccccc2)oc2c(C(=O)OCCN3CCCCC3)cccc2c1=O`, the Potency result in the assay with Hek293T, in the assay on JEG-3, in the assay on OV90, in the assay with PA-1, with SKOV3 and with Tov-21-G was “inactive” throughout. The Potency result in the assay with Tov112D and with astro was “inactive” each time. Moreover, the activity, negative = cell killing was 10.4% in assay [1] (at 20 µM (top of the series), tumour line C); -10.2% in assay [1] (at 21.2 µM (top of the series), tumour line B); -18.3% in [1] (at 21.2 µM (top of the series), tumour line D); -8.03% in assay [1] (at 21.3 µM (top of the series), tumour line A).
As to `CC(=O)O[C@H]1C[C@@H]2CC[C@@H]3[C@H](CC[C@@]4(C)[C@H]3C[C@H]([N+]3(C)CCCCC3)[C@@H]4OC(C)=O)[C@@]2(C)C[C@@H]1N1CCCCC1`, the Potency result with Hek293T, in the assay on JEG-3, in the assay with OV90, in the assay on PA-1, in the assay with SKOV3 and in the assay with Tov-21-G was “inactive” each time. In addition, the Potency entry in the assay on Tov112D and with astro was “inactive” in each case. Further, the values for the activity, negative = cell killing in [1] (setting [3]), in [1] (setting [4]) and in assay [1] (setting [6]) were -12.1%, -1.11% and -3.89%, respectively.
On to `Cc1c[nH]c2ccccc12`, for which the Potency result in the assay on Hek293T, in the assay with JEG-3, in the assay on OV90, with PA-1, in the assay with SKOV3 and in the assay on Tov-21-G was “inactive” each time. Further, the Potency result with Tov112D and with astro was “inactive” in each case. For the same compound, the activity, negative = cell killing in [1] (setting [3]) is -3.32%; in [1] (setting [4]), -13.8%; in assay [1] (setting [6]), -16.3%.
On to `CC(=O)Nc1ncc([N+](=O)[O-])s1`, for which the Potency entry in the assay with Hek293T, with JEG-3, in the assay on OV90, in the assay on PA-1, in the assay with SKOV3 and in the assay on Tov-21-G was “inactive” each time. In addition, the Potency entry in the assay with Tov112D and with astro was “inactive” in each case. The activity, negative = cell killing is -7.38% in assay [1] (setting [3]), -8.31% in assay [1] (setting [4]) and -21.7% in assay [1] (setting [6]).
As to `COP(=O)(OC)OC(c1ccc(Cl)cc1)P(=O)(OC)OC` (stereo unspecified), the Potency result in the assay on Hek293T, in the assay with JEG-3, in the assay with OV90, in the assay with PA-1, in the assay with SKOV3 and in the assay on Tov-21-G was “inactive” throughout. Also, the Potency result with Tov112D and with astro was “inactive” throughout. The activity, negative = cell killing was -15.7% in assay [1] (setting [3]), -14.1% in assay [1] (setting [4]) and -24.8% in assay [1] (setting [6]).
In the case of `O=C(NC1CCN(CCc2c[nH]c3ccccc23)CC1)c1ccccc1`, the Potency entry in the assay on Hek293T, with JEG-3, in the assay on OV90, with PA-1, in the assay on SKOV3 and in the assay with Tov-21-G was “inactive” throughout. Also, the Potency entry in the assay with Tov112D and with astro was “inactive” in each case. For the same compound, the activity, negative = cell killing in assay [1] (setting [4]) is -28%. Also, the Potency in [1] (tumour line A) was 11.2 µM (active); in assay [1] (tumour line C), 20.6 µM (active).
Consider `CO[C@]12C[C@@H](COC(=O)c3cncc(Br)c3)CN(C)[C@@H]1Cc1cn(C)c3cccc2c13`, for which the Potency entry in the assay on Hek293T, in the assay on JEG-3, in the assay on OV90, with PA-1, in the assay on SKOV3 and with Tov-21-G was “inactive” in each case. Besides, the Potency entry in the assay with Tov112D and in the assay on astro was “inactive” each time. Also, the figures for the activity, negative = cell killing in [1] (setting [3]), in [1] (setting [4]) and in assay [1] (setting [6]) were -27.1%, -16.6% and -7.09%, respectively.
Turning to `NC1CCN(c2nc3c(cc2F)c(=O)c(C(=O)O)cn3-c2ccc(F)cc2F)C1` (stereo unspecified), the Potency entry with Hek293T, in the assay on JEG-3, in the assay with OV90, in the assay on PA-1, with SKOV3 and with Tov-21-G was “inactive” in each case. For the same compound, the Potency result with Tov112D and in the assay with astro was “inactive” throughout. In addition, the values for the activity, negative = cell killing in assay [1] (setting [3]), in assay [1] (setting [4]) and in assay [1] (setting [5]) were -3.86%, -30% and -29.1%, respectively.
